Experimental data: PubChem BioAssay (NCATS)
Activity calls are given as the source filed them. The call rests on the fitted dose curve; in most records, active means well fitted activation curve with a large enough effect; inconclusive means small, poorly fitted or top-dose-only effect; inactive means flat fitted curve, though single readings scatter.

Test: Confirmation and Secondary Assay for Modulators of Hemoglobin Beta Chain Splicing at IVS2 705 locus (AID 930); further: % of control where 0% means no effect
Conditions: HeLa EGFP-705 splicing reporter, GFP fluorescence, 48 h; series mostly up to 46.1 µM; activation: at the top concentration
Summary of the method: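 Fluorescence gain (488 nm laser, 500-520 nm PMT) reflects restored correct splicing of a mutant IVS2-705 intron inside EGFP in stably transfected HeLa cells after 2-day compound treatment.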

Row | SMILES | activation
1 | CCC(c1ccc(O)cc1)C(CC)c1ccc(O)cc1 (stereo not given) | -0.0344% (inactive)
2 | OC(c1cc(C(F)(F)F)nc2c(C(F)(F)F)cccc12)C1CCCCN1 (stereo not given) | 1.21% (inactive)
3 | Cc1cc2nc3c(=O)[nH]c(=O)nc-3n(CC(O)C(O)C(O)CO)c2cc1C (stereo not given) | 24.7% (inactive)
4 | NCC1CCC(C(=O)O)CC1 (stereo not given) | 0.725% (inactive)
5 | O=C1C(CCC(O)c2ccc(F)cc2)C(c2ccc(O)cc2)N1c1ccc(F)cc1 (stereo not given) | 1.93% (inactive)
6 | CC(NCCc1ccc(O)cc1)C(O)c1ccc(O)cc1 (stereo not given) | 1.31% (inactive)
7 | CS(=O)(=O)c1ccc(C2=C(c3ccccc3)C(=O)OC2)cc1 | 3.25% (inactive)
8 | CC1(C)OC2CC3C4CC(F)C5=CC(=O)C=CC5(C)C4C(O)CC3(C)[C@]2(C(=O)CO)O1 (stereo not given in full) | 0.535% (inactive)
9 | COc1ccc2ccc(=O)oc2c1CC=C(C)C | 0.269% [at 38.3 µM] (inactive)
10 | COc1ccnc(CS(=O)c2nc3ccc(OC(F)F)cc3[nH]2)c1OC (stereo not given) | 1.12% (inactive)
